Source: publication PMC7862700, “An all-to-all approach to the identification of sequence-specific readers for epigenetic DNA modifications on cytosine”

How the values were obtained:
Assay in all cases: DAPPL (digital affinity profiling via proximity ligation, sequencing); 10 mM Tris-HCl pH 7.5, 50 mM NaCl, 1 mM DTT, 4% glycerol, room temperature, 30 min; GST-TFs on glutathione beads, 16-mer random dsDNA library, 0.1% formaldehyde crosslink after washing; high values mean tight binding
Details in all cases: protein: recombinant; tags: N-terminal GST; dsDNA, one strand shown
[1] = biological target: T1, ERF (Homo sapiens, UniProt P50548 1-548)
T1 sequence: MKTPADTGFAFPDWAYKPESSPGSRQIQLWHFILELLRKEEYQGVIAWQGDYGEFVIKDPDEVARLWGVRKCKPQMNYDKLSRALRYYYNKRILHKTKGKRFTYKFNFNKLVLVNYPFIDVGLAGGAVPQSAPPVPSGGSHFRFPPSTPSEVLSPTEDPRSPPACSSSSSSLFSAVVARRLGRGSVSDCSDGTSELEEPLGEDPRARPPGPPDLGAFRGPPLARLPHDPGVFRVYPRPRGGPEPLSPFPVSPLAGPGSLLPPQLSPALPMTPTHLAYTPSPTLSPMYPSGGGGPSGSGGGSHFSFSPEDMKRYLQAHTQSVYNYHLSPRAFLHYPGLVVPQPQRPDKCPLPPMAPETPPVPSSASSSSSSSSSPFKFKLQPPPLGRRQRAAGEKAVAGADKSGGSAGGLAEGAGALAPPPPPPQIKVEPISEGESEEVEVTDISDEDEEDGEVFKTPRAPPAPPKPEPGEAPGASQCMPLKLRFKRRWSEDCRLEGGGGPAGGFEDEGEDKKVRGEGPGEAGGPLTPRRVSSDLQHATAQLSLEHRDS
Summary of the method: (§1)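 Human transcription factors carrying a GST fusion were produced in yeast, bound to glutathione beads, tagged with DNA barcodes and pooled together with a tag-only sample. Each pool was held with 200 nmole of a random double-stranded 16-mer DNA library in Tris/NaCl/DTT/glycerol buffer for 30 min at room temperature, then washed, crosslinked in 0.1% formaldehyde, proximity-ligated with BsaI/T4 ligase (1 h, 37 °C), PCR-amplified and sequenced on an Illumina NextSeq500. Binding signal is the read frequency of each hexamer for a given factor divided by its frequency in the tag-only sample.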

[2] = biological target: T2, ETV3L (Homo sapiens, UniProt Q6ZN32 1-361)
T2 sequence: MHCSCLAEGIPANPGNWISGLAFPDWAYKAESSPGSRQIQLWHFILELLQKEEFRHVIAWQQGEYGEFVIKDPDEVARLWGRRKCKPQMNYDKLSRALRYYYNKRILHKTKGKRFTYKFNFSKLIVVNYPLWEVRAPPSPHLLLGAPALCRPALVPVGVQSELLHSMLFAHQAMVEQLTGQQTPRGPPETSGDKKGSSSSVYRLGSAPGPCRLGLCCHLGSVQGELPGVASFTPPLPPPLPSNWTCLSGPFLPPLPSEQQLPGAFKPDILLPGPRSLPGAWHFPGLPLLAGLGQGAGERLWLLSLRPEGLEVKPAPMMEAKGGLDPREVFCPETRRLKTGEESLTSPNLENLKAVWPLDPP
Summary of the method: as §1

[3] = biological target: T3, ETS2 (Homo sapiens, UniProt P15036 1-469)
T3 sequence: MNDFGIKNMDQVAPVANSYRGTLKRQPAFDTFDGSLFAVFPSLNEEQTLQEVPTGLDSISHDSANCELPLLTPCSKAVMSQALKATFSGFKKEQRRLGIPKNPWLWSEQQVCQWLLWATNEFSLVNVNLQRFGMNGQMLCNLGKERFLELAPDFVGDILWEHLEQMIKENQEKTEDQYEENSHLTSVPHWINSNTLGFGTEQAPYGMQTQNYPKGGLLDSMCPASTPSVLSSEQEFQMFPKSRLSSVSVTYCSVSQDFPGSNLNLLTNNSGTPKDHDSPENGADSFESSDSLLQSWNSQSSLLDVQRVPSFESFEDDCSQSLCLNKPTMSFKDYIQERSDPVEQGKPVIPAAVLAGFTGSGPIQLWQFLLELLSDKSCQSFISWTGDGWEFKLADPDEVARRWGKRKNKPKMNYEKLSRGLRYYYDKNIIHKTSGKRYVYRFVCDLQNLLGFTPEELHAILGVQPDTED
Summary of the method: as §1

[4] = biological target: T4, SPDEF (Homo sapiens, UniProt O95238 1-335)
T4 sequence: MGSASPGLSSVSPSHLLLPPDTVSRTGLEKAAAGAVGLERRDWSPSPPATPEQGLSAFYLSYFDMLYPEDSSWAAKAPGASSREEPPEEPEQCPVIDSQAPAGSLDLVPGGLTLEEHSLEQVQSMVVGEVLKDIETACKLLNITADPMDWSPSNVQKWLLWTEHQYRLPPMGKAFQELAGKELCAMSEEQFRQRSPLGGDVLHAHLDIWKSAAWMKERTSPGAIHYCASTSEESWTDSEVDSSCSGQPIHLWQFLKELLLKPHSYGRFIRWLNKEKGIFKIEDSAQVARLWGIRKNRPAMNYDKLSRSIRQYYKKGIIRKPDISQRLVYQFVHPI
Summary of the method: as §1

[5] = biological target: T5, ETV7 (Homo sapiens, UniProt Q9Y603 1-341)
T5 sequence: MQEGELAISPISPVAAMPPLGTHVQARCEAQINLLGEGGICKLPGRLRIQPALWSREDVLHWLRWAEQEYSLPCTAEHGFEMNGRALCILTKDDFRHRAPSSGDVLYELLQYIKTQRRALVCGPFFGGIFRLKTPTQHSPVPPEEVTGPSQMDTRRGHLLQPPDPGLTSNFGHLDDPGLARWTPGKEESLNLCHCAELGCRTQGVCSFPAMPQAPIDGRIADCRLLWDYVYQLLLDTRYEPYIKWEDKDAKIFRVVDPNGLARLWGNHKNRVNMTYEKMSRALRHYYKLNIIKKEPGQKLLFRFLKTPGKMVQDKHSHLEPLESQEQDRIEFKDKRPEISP
Summary of the method: as §1

[6] = biological target: T6, ELF5 (Homo sapiens, UniProt Q9UKW6-2 1-255)
T6 sequence: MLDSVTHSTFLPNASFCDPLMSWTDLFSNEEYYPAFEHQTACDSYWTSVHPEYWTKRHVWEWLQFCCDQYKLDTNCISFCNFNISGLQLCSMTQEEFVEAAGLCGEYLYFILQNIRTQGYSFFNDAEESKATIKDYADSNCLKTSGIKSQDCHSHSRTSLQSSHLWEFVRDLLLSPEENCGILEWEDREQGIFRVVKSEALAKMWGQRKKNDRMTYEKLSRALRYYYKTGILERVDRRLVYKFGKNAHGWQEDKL
Summary of the method: as §1

[7] = biological target: T7, ETV3 (Homo sapiens, UniProt P41162-2 1-143)
T7 sequence: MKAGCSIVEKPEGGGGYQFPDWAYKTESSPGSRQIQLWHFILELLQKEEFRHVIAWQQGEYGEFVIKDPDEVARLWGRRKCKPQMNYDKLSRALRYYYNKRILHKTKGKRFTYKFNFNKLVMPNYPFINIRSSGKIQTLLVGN
Summary of the method: as §1

[8] = biological target: ETV6 (Homo sapiens, UniProt P41212 1-452)
Summary of the method: as §1

ETV6, sequence (P41212 whole entry): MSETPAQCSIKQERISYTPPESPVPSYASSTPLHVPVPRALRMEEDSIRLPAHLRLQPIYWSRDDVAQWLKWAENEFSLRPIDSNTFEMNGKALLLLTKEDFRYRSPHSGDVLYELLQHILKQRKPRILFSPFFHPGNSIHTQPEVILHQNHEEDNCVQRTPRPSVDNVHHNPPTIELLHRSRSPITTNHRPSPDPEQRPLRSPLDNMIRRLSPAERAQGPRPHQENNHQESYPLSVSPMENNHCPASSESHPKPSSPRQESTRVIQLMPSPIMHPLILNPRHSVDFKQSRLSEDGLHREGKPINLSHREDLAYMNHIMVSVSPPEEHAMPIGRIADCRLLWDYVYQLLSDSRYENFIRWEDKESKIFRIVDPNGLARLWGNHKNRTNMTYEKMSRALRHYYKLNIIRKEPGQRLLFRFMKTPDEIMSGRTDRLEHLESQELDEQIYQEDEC

Sequence | binding signal [1] | binding signal [2] | binding signal [3] | binding signal [4] | binding signal [5] | binding signal [6] | binding signal [7] | binding signal [8]
TGCTGA | 1.03 fold enrichment (6-mer frequency, TF over GST control) | 1.05 fold enrichment (6-mer frequency, TF over GST control) | 1.11 fold enrichment (6-mer frequency, TF over GST control) | 1.11 fold enrichment (6-mer frequency, TF over GST control) | 1.07 fold enrichment (6-mer frequency, TF over GST control) | 1 fold enrichment (6-mer frequency, TF over GST control) | 1.12 fold enrichment (6-mer frequency, TF over GST control) | 1.01 fold enrichment (6-mer frequency, TF over GST control)
CTCTCC | 1.43 fold enrichment (6-mer frequency, TF over GST control) | 1.44 fold enrichment (6-mer frequency, TF over GST control) | 1.43 fold enrichment (6-mer frequency, TF over GST control) | 1.22 fold enrichment (6-mer frequency, TF over GST control) | 1.31 fold enrichment (6-mer frequency, TF over GST control) | 1.37 fold enrichment (6-mer frequency, TF over GST control) | 1.45 fold enrichment (6-mer frequency, TF over GST control) | 1.37 fold enrichment (6-mer frequency, TF over GST control)
CCACGC | 1.12 fold enrichment (6-mer frequency, TF over GST control) | 1.17 fold enrichment (6-mer frequency, TF over GST control) | 1.24 fold enrichment (6-mer frequency, TF over GST control) | 1.17 fold enrichment (6-mer frequency, TF over GST control) | 1.15 fold enrichment (6-mer frequency, TF over GST control) | 1.11 fold enrichment (6-mer frequency, TF over GST control) | 1.16 fold enrichment (6-mer frequency, TF over GST control) | 1.15 fold enrichment (6-mer frequency, TF over GST control)
CCCTGG | 1.24 fold enrichment (6-mer frequency, TF over GST control) | 1.16 fold enrichment (6-mer frequency, TF over GST control) | 1.06 fold enrichment (6-mer frequency, TF over GST control) | 1.02 fold enrichment (6-mer frequency, TF over GST control) | 1.26 fold enrichment (6-mer frequency, TF over GST control) | 1.06 fold enrichment (6-mer frequency, TF over GST control) | 1.13 fold enrichment (6-mer frequency, TF over GST control) | 1.05 fold enrichment (6-mer frequency, TF over GST control)
CGAAAG | 1.11 fold enrichment (6-mer frequency, TF over GST control) | 1.05 fold enrichment (6-mer frequency, TF over GST control) | 1.11 fold enrichment (6-mer frequency, TF over GST control) | 1.07 fold enrichment (6-mer frequency, TF over GST control) | 1.19 fold enrichment (6-mer frequency, TF over GST control) | 1 fold enrichment (6-mer frequency, TF over GST control) | 1.02 fold enrichment (6-mer frequency, TF over GST control) | 1.02 fold enrichment (6-mer frequency, TF over GST control)
TGGACA | 1.08 fold enrichment (6-mer frequency, TF over GST control) | 1.06 fold enrichment (6-mer frequency, TF over GST control) | 1.12 fold enrichment (6-mer frequency, TF over GST control) | 1.04 fold enrichment (6-mer frequency, TF over GST control) | 1.06 fold enrichment (6-mer frequency, TF over GST control) | 1.02 fold enrichment (6-mer frequency, TF over GST control) | 1.06 fold enrichment (6-mer frequency, TF over GST control) | 1.09 fold enrichment (6-mer frequency, TF over GST control)
AAGTTG | 1.08 fold enrichment (6-mer frequency, TF over GST control) | 1.11 fold enrichment (6-mer frequency, TF over GST control) | 1.11 fold enrichment (6-mer frequency, TF over GST control) | 1.02 fold enrichment (6-mer frequency, TF over GST control) | 1.26 fold enrichment (6-mer frequency, TF over GST control) | 1.17 fold enrichment (6-mer frequency, TF over GST control) | 1.07 fold enrichment (6-mer frequency, TF over GST control) | 1.17 fold enrichment (6-mer frequency, TF over GST control)
